The results in this text go back to PubChem BioAssay (Tox21).

Assay [1] in a line: A CellTox Green Cytotoxicity Assay to monitor cytotoxicity in HepG2 cells - 8 hour (AID 1224890). Note: nearly all actives have a fitted effect of over 45% in size. The method, boiled down:
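Nonlytic assay: viable cells exclude the dye, so fluorescence scales with cell death. HepG2 at 600 cells/well, compounds added after 5 h, signal read across 40 h.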

Assay [2] can be described thus: qHTS assay to identify small molecule antagonists of the estrogen receptor alpha (ER-alpha) signaling pathway using the BG1 cell line in the presence of 0.1 nM 17-beta-estradiol - cell viability counter screen (AID 1259241). Note: nearly all actives have a fitted effect of over 40% in size. Note: potency is the fitted concentration of half-maximal effect. The procedure, abridged:
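VM7Luc4E2 cells (endogenous full-length ER-alpha, 4xERE-luciferase), cultured 5 days in charcoal-stripped serum, exposed to compounds with 0.1 nM 17beta-estradiol (final) for 22 hr at 37C. Viability read in same wells as live-cell protease fluorescence after 30 min.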
Background: qHTS replaces the single test concentration by a dilution series.

Assay [3] is described as follows: qHTS assay to identify small molecule antagonists of the androgen receptor (AR) signaling pathway using the MDA cell line in the presence of 0.5 nM R1881 - cell viability counter screen (AID 1259242). Note: nearly all actives have a fitted effect of over 45% in size. The method, boiled down:
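R1881 at 0.5 nM final stimulated MDA-kb2 cells during 16 hr compound treatment at 37C. Cytotoxicity read: CellTiter-Fluor fluorescence after 30 min.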

In assay [4] the target is Estrogen receptor (Homo sapiens) (UniProt P03372). In words: qHTS assay to identify small molecule antagonists of the estrogen receptor alpha (ER-alpha) signaling pathway using the BG1 cell line in the presence of 0.1 nM 17-beta-estradiol (AID 1259244). Note: nearly all actives have a fitted effect of over 50% in size. The method, boiled down:
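VM7Luc4E2; 4xERE-luciferase; 0.1 nM E2 final; 22 h co-incubation, 37C; ONE-Glo luminescence after 30 min at room temperature.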

Assay [5] is described as follows: qHTS assay to identify small molecule HDAC inhibitors (AID 1259364). Note: potency is the fitted concentration of half-maximal effect.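 Note: wild-type HCT-116 cells with endogenous class I/II HDAC activity; nearly all actives have a fitted effect of over 45% in size.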 The procedure, abridged:
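Relative class I and II HDAC activity is taken from the luminogenic signal in HCT-116 cells, with compound exposure 2 hr and reagent development 30 min at room temperature.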

Assay [6] is described as follows: qHTS assay to identify small molecule HDAC inhibitors - cell viability counter screen (AID 1259365). Note: series mostly up to about 92 µM; nearly all actives have a fitted effect of over 50% in size. The method, boiled down:
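Wild-type HCT-116 cells, 1,500/well, cultured overnight, then compound-treated 2 h at 37 C. Viability measured as ATP luminescence with CellTiter-Glo after 30 min at room temperature.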

Assay [7] is described as follows: qHTS assay to identify small molecule agonists of the sonic hedgehog signaling (Shh) pathway - cell viability counter screen (AID 1259366). Note: nearly all actives have a fitted effect of over 50% in size. The procedure, abridged:
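NIH/3T3-derived Gli1-Luc reporter cells, 2,000 per well, received compound after 4 h and were treated about 23 h at 37C. Viability measured in the same wells by CellTiter-Fluor fluorescence after 1 h.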

Assay [8] can be described thus: qHTS assay to identify small molecule antagonists of the sonic hedgehog signaling (Shh) pathway - cell viability counter screen (AID 1259367). Note: nearly all actives have a fitted effect of over 55% in size. The procedure, abridged:
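After a 4 hr settling period, 3T3 Gli1-Luc cells were treated with DMSO-dissolved chemicals and conditioned medium, kept 24 hr at 37C in 5% CO2, and assayed for viability by CellTiter-Fluor fluorescence following 1 hr reagent incubation.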

Assay [9] can be described thus: qHTS assay to identify small molecule agonists of the sonic hedgehog signaling (Shh) pathway (AID 1259368; calls by dose curve;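 note: NIH/3T3-derived 3T3Gli1-Luc cells carrying a stable Gli1-driven firefly luciferase reporter; series mostly up to about 92 µM; nearly all actives have a fitted effect of over 15% in size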). The method, boiled down: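 Mouse fibroblast (NIH/3T3) reporter cells with stably integrated Gli1-Luc were treated 24 hr with compound; firefly luciferase luminescence served as the read-out.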
Assay [10] in a line: qHTS assay to identify small molecule antagonists of the sonic hedgehog signaling (Shh) pathway (AID 1259369; calls by dose curve; note: nearly all actives have a fitted effect of over 45% in size). The procedure, abridged:
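Conditioned medium drives Shh signalling in 3T3Gli1-Luc cells; compounds in DMSO co-applied, 24hr at 37 C, then luciferase luminescence.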

For assay [11], the target named is Estrogen receptor beta (Homo sapiens) (UniProt Q92731). In words: qHTS assay to identify small molecule antagonists of the estrogen receptor beta (ER-beta) signaling pathway (AID 1259378; active = well fitted inhibition curve with a large enough effect in the signal ratio in the repeat runs, not every such curve was filed as active; the % refers to the signal ratio). The procedure, abridged:
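ER-beta-UAS-bla HEK293T (GripTite) cells in 2% charcoal-stripped FBS medium were preincubated 6 hr at 37C, dosed with compound, then stimulated with 1 nM E2 (final) for 16 hr; beta-lactamase reporter read by B/G FRET fluorescence after 2 hr substrate loading.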

Assay [12] is described as follows: qHTS assay to identify small molecule agonists of the androgen receptor (AR) signaling pathway in the presence of an antagonist - cell viability counter screen (AID 1259379).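 Note: MDA-kb2 human breast cancer cells carrying an MMTV luciferase reporter; series mostly up to about 92 µM; nearly all actives have a fitted effect of over 25% in size.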 The method, boiled down: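 A CellTiter-Fluor read-out measured viability of MDA-kb2 reporter cells (MMTV promoter with AR and GR response elements). Treatment: nilutamide 3.0uM final with compounds at 15 concentrations, 16 hr, 37C, 0% CO2.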

Assay [13] is described as follows: qHTS assay to identify small molecule antagonists of the estrogen receptor beta (ER-beta) signaling pathway - cell viability counter screen (AID 1259382). Note: series mostly up to about 92 µM; nearly all actives have a fitted effect of over 55% in size. The procedure, abridged: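 Agonist-stimulated (1nM E2) ER-beta-UAS-bla HEK293T cells are incubated with library compounds for 16 hr at 37C. Cell viability is then assessed in the reporter-assay wells by adding CellTiter-Glo and reading luminescence after 30 min.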

The target in assay [14] is Estrogen receptor (Homo sapiens) (UniProt P03372). The assay is described as follows: qHTS assay to identify small molecule agonists of the estrogen receptor alpha (ER-alpha) signaling pathway in the presence of an antagonist (AID 1259383; calls by dose curve; note: top concentration of the series differs between compounds; nearly all actives have a fitted effect of over 15% in size). The method, boiled down: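 Using VM7Luc4E2 cells seeded 24hr before treatment, antagonist ICI-182,780 (10.0nM final) was added, followed by compounds at 15 concentrations. Plates incubated 22hr; ONE-Glo luminescence quantified reporter activity.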
Estrogen receptor (Homo sapiens), sequence (P03372 whole entry, looked up): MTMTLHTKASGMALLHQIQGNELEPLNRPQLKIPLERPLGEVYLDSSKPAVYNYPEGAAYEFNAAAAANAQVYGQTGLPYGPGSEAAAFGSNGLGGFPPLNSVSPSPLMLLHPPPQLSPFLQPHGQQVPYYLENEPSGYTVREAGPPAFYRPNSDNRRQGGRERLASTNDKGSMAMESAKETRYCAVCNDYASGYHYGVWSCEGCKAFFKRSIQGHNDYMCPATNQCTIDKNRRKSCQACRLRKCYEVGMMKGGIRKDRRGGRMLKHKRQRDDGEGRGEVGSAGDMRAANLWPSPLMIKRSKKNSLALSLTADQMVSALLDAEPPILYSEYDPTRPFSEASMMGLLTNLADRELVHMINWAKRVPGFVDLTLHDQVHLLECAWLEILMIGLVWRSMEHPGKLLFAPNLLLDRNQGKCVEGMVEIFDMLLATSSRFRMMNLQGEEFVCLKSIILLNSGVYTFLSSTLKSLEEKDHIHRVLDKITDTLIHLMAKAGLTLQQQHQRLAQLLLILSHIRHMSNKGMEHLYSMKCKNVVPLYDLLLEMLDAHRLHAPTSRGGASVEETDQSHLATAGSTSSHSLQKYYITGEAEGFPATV

The nature of assay [15]: qHTS assay to identify small molecule agonists or antagonists of the thyroid stimulating hormone receptor (TSHR) signaling pathway - wild type cell line counter screen (AID 1259384; calls by dose curve). The method, boiled down:
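Wild-type HEK293 cells were plated 18 h at 37 C/5% CO2, pin-dosed with compound plus Ro20-1724 medium, held 30 min at room temperature, then given cAMP-d2 and anti-cAMP-cryptate; fluorescence was read after 1 h. Fifteen concentrations, triplicate.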

Assay [16] is described as follows: qHTS assay to identify small molecule agonists of the estrogen receptor beta (ER-beta) signaling pathway - cell viability counter screen (AID 1259380). Note: nearly all actives have a fitted effect of over 30% in size. The method, boiled down: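 Cells used were ER-beta-UAS-bla HEK293T in medium with 2% charcoal-stripped FBS. They were treated for 16 hr at 37C. Viability came from CellTiter-Glo luminescence.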
Assay [17] is described as follows: qHTS assay to identify small molecule phospholipidosis (PLD) inducers (AID 1259344; active = well fitted curve in the direction sought with a large enough effect; an effect the other way counts as inactive or inconclusive). The procedure, abridged: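 HepG2 cells grown on collagen I take up LipidTOX Red while exposed to compound for 24 h; after fixation they are imaged at 20x and pit metrics are extracted.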
Assay [18] deals with Estrogen receptor beta (Homo sapiens) (UniProt Q92731). The assay is described as follows: qHTS assay to identify small molecule agonists of the estrogen receptor beta (ER-beta) signaling pathway (AID 1259377; active = well fitted activation curve with a large enough effect in the signal ratio in the repeat runs, not every such curve was filed as active; the % refers to the signal ratio). The procedure, abridged: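 ER-beta-UAS-bla HEK293T cells in medium with 2% charcoal-stripped FBS were exposed to compounds for 16 h at 37C. Beta-lactamase reporter activity was read as fluorescence after 2 h with LiveBLAzer B/G FRET substrate at room temperature.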
Estrogen receptor beta (Homo sapiens), sequence (Q92731 whole entry, looked up): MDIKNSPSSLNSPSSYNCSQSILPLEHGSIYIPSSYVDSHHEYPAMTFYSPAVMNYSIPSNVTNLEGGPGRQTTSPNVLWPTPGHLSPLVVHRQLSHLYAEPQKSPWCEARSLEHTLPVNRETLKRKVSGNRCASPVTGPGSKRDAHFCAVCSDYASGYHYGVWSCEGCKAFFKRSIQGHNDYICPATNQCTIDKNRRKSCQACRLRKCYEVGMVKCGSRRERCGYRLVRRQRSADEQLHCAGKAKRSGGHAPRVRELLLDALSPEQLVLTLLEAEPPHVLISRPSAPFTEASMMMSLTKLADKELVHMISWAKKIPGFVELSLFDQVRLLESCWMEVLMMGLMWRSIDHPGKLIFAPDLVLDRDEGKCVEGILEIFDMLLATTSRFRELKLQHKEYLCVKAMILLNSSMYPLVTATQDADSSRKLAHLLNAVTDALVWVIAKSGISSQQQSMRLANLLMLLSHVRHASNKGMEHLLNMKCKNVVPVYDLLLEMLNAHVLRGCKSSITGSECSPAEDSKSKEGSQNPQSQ

Values without a mark were called inactive. Results filed as inconclusive are left out. The source made the active and inactive calls. Unless noted, calls come from the whole dose curve; as a rule, active = well fitted curve in the direction sought with a large enough effect in the repeat runs; inconclusive = weak or mixed curves; inactive = no such curve, though single readings can be large; an effect the other way counts as inactive or inconclusive.

Consider `OCc1c2ccccc2cc2ccccc12`, for which the Potency entry in assay [1], in [2], in [4], in [5], in assay [7] and in assay [8] was “inactive” in each case. The Potency result in [9], in [10], in assay [11], in assay [12] and in assay [14] was “inactive” each time. Also, the result in assay [3], in assay [6], in assay [13] and in assay [15] was inactive.
Consider `O=C1CCCCC1C1CCCCC1` (stereo not given), for which the Potency entry in assay [1], in assay [2], in [4], in [5], in assay [7] and in [8] was “inactive” throughout. The Potency entry in assay [9], in assay [10], in assay [12], in [16] and in assay [14] was “inactive” in each case. For the same compound, the outcome in [3], in assay [6], in assay [13] and in [15] was inactive.
`CC(=O)N[C@@H](CC(C)C)C(=O)O`: the Potency result in assay [1], in [2], in [4], in assay [5], in [7] and in assay [8] was “inactive” each time. For the same compound, the Potency entry in assay [10], in assay [12], in [16] and in assay [14] was “inactive” in each case. Also, the result in assay [3], in assay [17], in [6] and in assay [13] was inactive.
In the case of `CCOc1ccc(NC(N)=O)cc1`, the Potency entry in [1], in assay [2], in assay [4], in assay [5], in [7] and in assay [9] was “inactive” throughout. For the same compound, the Potency entry in [10], in assay [11], in assay [12], in [16] and in [14] was “inactive” each time. Moreover, the outcome in [3], in assay [6], in assay [18], in [13] and in assay [15] was inactive.
With `CC1=CC(=O)CC(C)(C)C1=O`, the Potency result in [1], in assay [2], in assay [4], in assay [7], in assay [8] and in assay [10] was “inactive” each time. In addition, the Potency entry in assay [11], in assay [12], in assay [16] and in assay [14] was “inactive” in each case. Moreover, the outcome in assay [3], in assay [6], in assay [18], in [13] and in [15] was inactive.
As for `CC(C)(C)c1ccc(OC(=O)c2ccccc2O)cc1`, the Potency result in assay [1], in assay [2], in assay [4], in assay [7], in assay [8] and in assay [10] was “inactive” throughout. Moreover, the Potency entry in assay [11] and in assay [12] was “inactive” throughout. Also, the outcome in assay [3], in [6] and in [15] was inactive. The Potency in assay [5] is 27.3 µM (active).
As to `CCC(=O)Nc1ccc(O)cc1`, the Potency entry in assay [1], in [2], in [4], in [5], in assay [7] and in assay [9] was “inactive” each time. The Potency result in assay [10], in [12], in assay [16] and in assay [14] was “inactive” throughout. For the same compound, the outcome in assay [3], in [17], in assay [6], in assay [13] and in assay [15] was inactive.
For the compound `CCOc1ccc(OCC)c(Cl)c1`, the Potency result in assay [1], in assay [2], in assay [4], in assay [5], in [7] and in [8] was “inactive” throughout. Besides, the Potency result in assay [10], in assay [11], in [12], in assay [16] and in [14] was “inactive” throughout. Besides, the result in assay [3], in [6], in assay [18], in [13] and in assay [15] was inactive.
Turning to `Nc1ccc(Oc2ccc(N)c(N)c2)cc1`, the Potency entry in assay [1], in assay [4], in assay [8], in [10], in assay [12] and in assay [14] was “inactive” in each case. In addition, the Potency in [2] is 48.6 µM (active); in assay [5], 30.6 µM (active). Also, the outcome in [3], in assay [6], in assay [13] and in assay [15] was inactive.
